Bioassay records (PubChem BioAssay)
aSyn UTR act = Activators via SNCA 5'UTR binding, MLPCN. 300,000 tested, 7.1% active. AID 1814. activity score, % (tested at 7.5 µM), hits read low. alpha-synuclein 5'UTR reporter, activators screen; in the data active means activity score below about -60%
The depositor's hits bear a star. Not all results are given here.

SMILES	aSyn UTR act
O=C(NCC(O)c1ccccc1)c1ccccc1 (stereo not drawn)	-80*
C(=C\c1ccccc1)/C=N/N1CCN(Cc2ccccc2)CC1	-74*
Cc1ccc(S(=O)(=O)/N=C(/NNC(=O)c2cccc(Cl)c2)c2ccccc2)cc1	-101*
O=C(/C=C/c1ccco1)NCCc1ccccc1	-126*
O=C(N/N=C/c1ccc([N+](=O)[O-])o1)c1cc(-c2cccc(Br)c2)nc2ccccc12	-83*
CC(C)(C)C(=O)c1sc(Nc2ccccc2)nc1N	-180*
N#CCOc1ccccc1/C=C/c1nc2ccccc2c(=O)[nH]1	-115*
C/C(CC(=O)Nc1ccc2c(c1)OCCO2)=N\NC(=O)C(=O)Nc1ccccc1C	-74*
O=C(c1cc(COc2ccc(F)cc2F)on1)N1CCSCC1	-117*
Cc1cc(NC(=O)c2ccco2)ncc1NC(=O)Cc1ccccc1	-119*
Cc1cccn2c1nc(=S)n2C(=O)c1ccco1	-265*
c1ccc2c(c1)oc1c(NCC3CCCO3)ncnc12 (stereo not drawn)	-178*
Fc1ccccc1Nc1n[nH]c(=S)s1	-64*
c1ccc2c(-c3cn4ccccc4n3)c[nH]c2c1	-281*
COc1ccc2cc3cc(C(=O)NCCCN4CCc5ccccc5C4)sc3nc2c1	-198*
O=C(CSc1nc2ccsc2c(=O)n1NC(=O)c1ccccc1)Nc1nccs1	-82*
O=C(O)c1ccc(/C=C/c2ccc3cccc(O)c3n2)cc1	-188*
Cn1c(-c2ccccc2)cnc1NCc1cc(Cl)ccc1O	-66*
COc1ccc(O)c(/C=N/Nc2nc3ccccc3[nH]2)c1	-81*
S=c1[nH]nc(-c2ccncc2)n1/N=C/C(Cl)=C\c1ccccc1	-221*
CC1=CCC(COC(=O)Nc2ccccc2)CC1 (stereo not drawn)	-139*
Nc1ccc2nc(-c3ccccc3)[nH]c2c1	-126*
Cc1cnc(NC(=O)C2COc3ccccc3O2)s1 (stereo not drawn)	71
Oc1c(-c2cc(-c3ccco3)[nH]n2)ccc2ccccc12	-170*
COc1ccc(-c2[nH]ncc2CN2CCC(O)(c3ccc(Cl)cc3)CC2)cc1	87
SMILES	aSyn UTR act
CCCCN=C1NN=C(c2cc3ccccc3o2)CS1	-106*
O=C(/C=C/c1ccc(OCCCF)cc1)N1CCOCC1	-70*
CCN(CC)CCn1c2ccccc2c2cnc(N)c(C#N)c21	-655*
Nc1ccc2nc(SCc3ccccc3F)sc2c1	-203*
COc1ccccc1Oc1ccc(N/C=C/C(=O)c2ccc(C)o2)cc1	-89*
S=C(Nc1ccccc1)c1ccccn1	-165*
CCc1ccc(/C=C2\SC(=S)N(CCC(=O)Nc3cc(C)on3)C2=O)cc1	69
COCc1c(C(C)C)nc(C(C)C)c(/C=C/[C@@H](O)C[C@@H](O)CC(=O)O)c1-c1ccc(F)cc1	115
Nc1ccc(C#Cc2ccc3oc4ccccc4c(=O)c3c2)cc1	-66*
Cc1ccsc1/C=C1\CCc2ccccc2C1=O	-165*
N/C(=N\OC(=O)c1cccc2ccccc12)c1cccc([N+](=O)[O-])c1	-123*
Fc1ccc(-c2cn3cc(C(F)(F)F)cc(Cl)c3n2)cc1	-101*
CN(C)CCN(C(=O)c1cc(Cl)sc1Cl)c1nc2ccc(F)cc2s1	-94*
COc1cccc(NC(=O)NC2(C(F)(F)F)Oc3ccccc3O2)c1	-77*
CC(C)CCNC(=O)C(=O)Nc1ccccc1	-155*
COc1cccc(N2CCN(C3C4CC5CC(C4)CC3C5)CC2)c1 (stereo not drawn)	-95*
COc1ccc(NCc2nc3ccccc3n2C)cc1	-129*
Cc1ccccc1/C=N/Nc1nc2ccccc2c(=O)n1O	-129*
CC1=NN(c2ccccc2)C(=O)/C1=C\c1cn(CCC#N)nc1-c1ccc(Cl)cc1	-85*
O=C(NCCc1ccccc1)c1ccc2c(c1)OCCO2	106
CCN(CC)c1ccc(/C=N/NC(=O)c2nnn(-c3nonc3N)c2C(C)C)c(O)c1	92
c1cnc2c(SCc3ccc(-c4nnco4)cc3)cccc2c1	-82*
COc1cc(NC(=O)c2c(OC)cccc2OC)ccc1NC(=O)c1cc2ccccc2o1	-205*
BrC(=C\c1ccccc1)/C=N/N1CCN(c2ccccn2)CC1	-70*
Cc1cccnc1NC(=O)Nc1ccc(Cl)cc1	-84*
SMILES	aSyn UTR act
CCc1ccc(C(=O)N/N=C/c2cccc3ccccc23)nc1	-125*
Cc1cccc(CSc2nnc(-c3ccccn3)n2N)c1	-69*
CCc1ccc(-c2nc(CSCC(=O)NCc3ccco3)c(C)o2)cc1	77
Cc1c(OCc2ccccc2)cccc1OCc1ccccc1	-71*
CC(=O)n1cc(N(C(=O)CCl)c2ccc(C)cc2)c2ccccc21	89
O=C(O)c1ccc(N/N=C/C2=Cc3ccccc3OC2)cc1	-136*
COc1ccc(OC)c(C2CC(=O)N3CN(c4ccc(C)c(Cl)c4)CSC3=C2C#N)c1 (stereo not drawn)	-90*
COCCn1c(C)cc(C(=O)CN2C(=O)NC3(CCCCCCC3)C2=O)c1C	-99*
CCCc1cc(C(=O)NC2CCCCC2)no1	-146*
O=C(c1ccc2ccccc2c1)N1CCN(Cc2ccccc2)CC1	-85*
